# Experimental data published in PubChem BioAssay.
# Several values for one entry are separate records, joined by “and”; a condition that tells them apart may be missing. Identical values can stand only once. Inconclusive results are not listed. Where a structure was tested more than once in an assay, its records may differ in their call. Activity calls are given as the source filed them.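 The calls were made as follows, unless noted: active = normalized viability below 100% at a tested concentration; inactive = the rest.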
# Tests used:
# [1] = test system: Aerobactin synthetase IucA (Klebsiella pneumoniae); test: inhibition of K. pneumoniae IucA enzyme – biochemical, Tocris library, absorbance (AID 1345561; call rule not given here;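 also: 100% = enzyme without compound and 0% = no enzyme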); conditions: purified IucA enzyme assay, absorbance (OD) read-out; stronger effect = lower value;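 tested at 8 µM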
# [2] = viability loss in pontine glioma line – cell-based, SU-DIPG-XVII, MIPE5.0, CellTiter-Glo, qHTS, dose response (AID 1347060; cut-off not given, nearly all actives have AC50 up to about 26 µM); conditions: CellTiter-Glo ATP luminescence
# [3] = viability loss in pontine glioma line – cell-based, SU-DIPG-XIII, MIPE4.0, CellTiter-Glo, qHTS, dose response (AID 1347061; cut-off not given, nearly all actives have AC50 up to about 37 µM;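 also: cells exposed to compound for 48 hours before readout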); conditions: CellTiter-Glo ATP luminescence
# [4] = viability loss in pontine glioma line – cell-based, SU-DIPG-XIII, MIPE5.0, CellTiter-Glo, qHTS, dose response (AID 1347064; cut-off not given, nearly all actives have AC50 up to about 23 µM); conditions: CellTiter-Glo ATP luminescence
# [5] = growth inhibition of DIPG cells – cell-based, MIPE4.0 library, CellTiter-Glo luminescence, qHTS (AID 1347066; cut-off not given, nearly all actives have AC50 up to about 30 µM;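 also: cells exposed to compound for 48 hours before readout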); conditions: SU-DIPG-VI viability, CellTiter-Glo ATP luminescence
# [6] = JHH-DIPG-1 glioma cell viability, MIPE5.0 library, CellTiter-Glo luminescence, qHTS (AID 1347067; cut-off not given, nearly all actives have AC50 up to about 26 µM;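 also: cells exposed to compound for 48 hours before readout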); conditions: JHH-DIPG-1 glioma viability, CellTiter-Glo ATP luminescence
# [7] = growth inhibition of DIPG cells – cell-based, MIPE5.0 library, qHTS (AID 1347068; cut-off not given, nearly all actives have IC50 up to about 30 µM); conditions: SU-DIPG-XXV viability
# [8] = viability loss with induced miR-34 in A549 – imaging, A549 dox-inducible miR-34, nuclei and caspase counts, primary screen (AID 1347080;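 active = compounds whose cell count with miR-34 switched on is under 0.7 times the count with it off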); conditions: A549 miR-34 inducible, Hoechst nuclei count, 48 h
# [9] = galactose survival enhancers in mitochondrial complex I cybrids – cell-based, galactose medium, ATP luminescence, primary screen (AID 1645843;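 active = z-score of at least 1.8 in each of two replicates, scored against plate mean and spread of sample wells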;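 also: positive z means more ATP and so rescue of galactose-driven cybrid death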); conditions: complex I mutant cybrid cells, 72 h, stronger effect = higher value
# [10] = P. berghei load reduction in hepatocytes – cell-based, HepG2, luciferase luminescence, HepG2 viability, primary screen (AID 624349; in the data active = parasite load remaining mostly below about 12%, no sharp cut-off; inactive = mostly above about 10%;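 also: 100% = mean of DMSO negative control wells on the same plate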); conditions: P. berghei liver stage in HepG2, luciferase luminescence, concentration not given here; parasite load remaining: stronger effect = lower value; viability: measured here: HepG2 viability without parasites
# [11] = viability loss in pontine glioma line – cell-based, JHH-DIPG-1, MIPE4.0, CellTiter-Glo, qHTS, dose response (AID 1347062; cut-off not given, nearly all actives have AC50 up to about 27 µM;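 as to AC50: cells exposed to compound for two days before readout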); conditions: JHH-DIPG-1 viability, CellTiter-Glo ATP luminescence
# [12] = compounds altering HSF1 focus formation in cells – imaging, Selleck Cancer Library (AID 1347162; in the data active = plate-normalised HSF1 focus index below about 0.46); conditions: human cells, HSF1 nuclear foci imaging, at 10 µM; SSMD: measured here: HSF1 foci SSMD mean; cell count: measured here: cell number; plate-normalised HSF1 focus index: stronger effect = lower value
# [13] = MELAS cybrid and Rieske KO viability enhancers – cell-based, MELAS cybrids, Rieske KO mouse fibroblasts, CellTiter-Glo, primary screen (AID 1508586;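 active = mean z-score across replicates of 1.96 or higher in either the MELAS or the Rieske mutant cell line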;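 also: z relative to plate mean and SD of compound and empty wells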); conditions: low glucose
# [14] = drug combination growth inhibition, ovarian cancer – cell-based, oncology-focused library, rucaparib conditional, profiling panel (AID 1508598); conditions: patient-derived ovarian cancer cells, CellTiter-Glo viability, 144 h, stronger effect = lower value
# [15] = viability loss in pontine glioma line – cell-based, SU-DIPG-XXV, MIPE5.0, CellTiter-Glo, qHTS, dose response (AID 1347065; cut-off not given, nearly all actives have AC50 up to about 26 µM;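 also: cells exposed to compound for 48 hours before ATP readout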); conditions: CellTiter-Glo ATP luminescence
# [16] = stronger effect = lower value, cell number ratio, induced over uninduced
# [17] = measured here: relative caspase fold change +Dox/-Dox
# [18] = measured here: total cells with miR-34 induction, stronger effect = lower value
# [19] = measured here: total cells without miR-34 induction
# [20] = at 0.000305 µM, OCI-C5x cells, with rucaparib 10 µM, 100% = cells with rucaparib alone
# [21] = at 0.000305 µM, OCI-C5x cells, without rucaparib
# [22] = at 0.000305 µM, OCI-P5x cells, with rucaparib 20 µM, 100% = cells with rucaparib alone
# [23] = at 0.000305 µM, OCI-P5x cells, without rucaparib
# [24] = at 0.00122 µM, OCI-C5x cells, with rucaparib 10 µM, 100% = cells with rucaparib alone
# [25] = at 0.00122 µM, OCI-C5x cells, without rucaparib
# [26] = at 0.00122 µM, OCI-P5x cells, with rucaparib 20 µM, 100% = cells with rucaparib alone
# [27] = at 0.00122 µM, OCI-P5x cells, without rucaparib
# [28] = at 0.00488 µM, OCI-C5x cells, with rucaparib 10 µM, 100% = cells with rucaparib alone
# [29] = at 0.00488 µM, OCI-C5x cells, without rucaparib
# [30] = at 0.00488 µM, OCI-P5x cells, with rucaparib 20 µM, 100% = cells with rucaparib alone
# [31] = at 0.00488 µM, OCI-P5x cells, without rucaparib
# [32] = at 0.0195 µM, OCI-C5x cells, with rucaparib 10 µM, 100% = cells with rucaparib alone
# [33] = at 0.0195 µM, OCI-C5x cells, without rucaparib
# [34] = at 0.0195 µM, OCI-P5x cells, with rucaparib 20 µM, 100% = cells with rucaparib alone
# [35] = at 0.0195 µM, OCI-P5x cells, without rucaparib
# [36] = at 0.0781 µM, OCI-C5x cells, with rucaparib 10 µM, 100% = cells with rucaparib alone
# [37] = at 0.0781 µM, OCI-C5x cells, without rucaparib
# [38] = at 0.0781 µM, OCI-P5x cells, with rucaparib 20 µM, 100% = cells with rucaparib alone
# [39] = at 0.0781 µM, OCI-P5x cells, without rucaparib
# [40] = at 0.313 µM, OCI-C5x cells, with rucaparib 10 µM, 100% = cells with rucaparib alone
# [41] = at 0.313 µM, OCI-C5x cells, without rucaparib
# [42] = at 0.313 µM, OCI-P5x cells, with rucaparib 20 µM, 100% = cells with rucaparib alone
# [43] = at 0.313 µM, OCI-P5x cells, without rucaparib
# [44] = at 1.25 µM, OCI-C5x cells, with rucaparib 10 µM, 100% = cells with rucaparib alone
# [45] = at 1.25 µM, OCI-C5x cells, without rucaparib
# [46] = at 1.25 µM, OCI-P5x cells, with rucaparib 20 µM, 100% = cells with rucaparib alone
# [47] = at 1.25 µM, OCI-P5x cells, without rucaparib
# [48] = at 5 µM, OCI-C5x cells, with rucaparib 10 µM, 100% = cells with rucaparib alone
# [49] = at 5 µM, OCI-C5x cells, without rucaparib
# [50] = at 5 µM, OCI-P5x cells, with rucaparib 20 µM, 100% = cells with rucaparib alone
# [51] = at 5 µM, OCI-P5x cells, without rucaparib
smiles,measurement,setting,value
CC(C)[C@H](CO)Nc1nc(Nc2ccc(C(=O)O)c(Cl)c2)c2ncn(C(C)C)c2n1,remaining activity,[1],110% (inactive)
same,outcome,[2],inactive
same,outcome,[3],inactive
same,outcome,[4],inactive
same,AC50,[5],23.5 µM (active)
same,outcome,[6],inactive
same,outcome,[7],inactive
same,fold change,[8]; [16],0.902 (inactive)
same,fold change,[8]; [17],0.706
same,cell count,[8]; [18],8820
same,cell count,[8]; [19],9770
same,z-score,[9],0.185 (inactive)
CS(=O)c1ccc(-c2nc(-c3ccc(F)cc3)c(-c3ccncc3)[nH]2)cc1 (stereo unspecified),parasite load remaining,[10],28.5% (inactive)
same,viability,[10],76.8%
same,remaining activity,[1],113% (inactive) and 119% (inactive)
same,outcome,[2],inactive
same,AC50,[11],15.2 µM (active)
same,outcome,[4],inactive
same,outcome,[5],inactive
same,SSMD,[12],2.53
same,cell count,[12],7460
same,plate-normalised HSF1 focus index,[12],1.16 (inactive)
same,z-score,"[13]; MELAS cybrid survival, CellTiter-Glo 48 h, stronger effect = higher value",-0.617 (inactive)
same,z-score,"[13]; Rieske KO mouse fibroblast survival, CellTiter-Glo 72 h",0.991
same,viability,[14]; [20],128% (inactive)
same,viability,[14]; [21],139% (inactive)
same,viability,[14]; [22],109% (inactive)
same,viability,[14]; [23],111% (inactive)
same,viability,[14]; [24],123% (inactive)
same,viability,[14]; [25],135% (inactive)
same,viability,[14]; [26],103% (inactive)
same,viability,[14]; [27],107% (inactive)
same,viability,[14]; [28],134% (inactive)
same,viability,[14]; [29],139% (inactive)
same,viability,[14]; [30],108% (inactive)
same,viability,[14]; [31],111% (inactive)
same,viability,[14]; [32],128% (inactive)
same,viability,[14]; [33],145% (inactive)
same,viability,[14]; [34],108% (inactive)
same,viability,[14]; [35],108% (inactive)
same,viability,[14]; [36],127% (inactive)
same,viability,[14]; [37],164% (inactive)
same,viability,[14]; [38],108% (inactive)
same,viability,[14]; [39],112% (inactive)
same,viability,[14]; [40],129% (inactive)
same,viability,[14]; [41],159% (inactive)
same,viability,[14]; [42],119% (inactive)
same,viability,[14]; [43],111% (inactive)
same,viability,[14]; [44],116% (inactive)
same,viability,[14]; [45],166% (inactive)
same,viability,[14]; [46],130% (inactive)
same,viability,[14]; [47],108% (inactive)
same,viability,[14]; [48],132% (inactive)
same,viability,[14]; [49],161% (inactive)
same,viability,[14]; [50],119% (inactive)
same,viability,[14]; [51],113% (inactive)
same,z-score,[9],1.98 (inactive) and 3.42 (active)
CCC(C)N(C)C(=O)c1cc2ccccc2c(-c2ccccc2Cl)n1 (stereo unspecified),remaining activity,[1],91.6% (inactive)
same,outcome,[2],inactive
same,outcome,[11],inactive
same,outcome,[4],inactive
same,outcome,[15],inactive
same,outcome,[6],inactive
same,fold change,[8]; [16],0.969 (inactive) and 0.89 (inactive)
same,fold change,[8]; [17],1.99 and 1.15
same,cell count,[8]; [18],8810 and 6770
same,cell count,[8]; [19],9100 and 7610
same,z-score,[9],0.245 (inactive) and 0.79 (inactive)
Cc1ccc(S(=O)(=O)/C=C/C#N)cc1,parasite load remaining,[10],28.8% (inactive)
same,viability,[10],155%
same,remaining activity,[1],118% (inactive)
same,fold change,[8]; [16],1.22 (inactive) and 0.866 (inactive) and 0.568 (active)
same,fold change,[8]; [17],0.97 and 2.14 and 4.02
same,cell count,[8]; [18],1120 and 1020 and 904
same,cell count,[8]; [19],923 and 1180 and 1590
same,SSMD,[12],-10.4
same,cell count,[12],6840
same,plate-normalised HSF1 focus index,[12],0.628 (inactive)
same,viability,[14]; [20],105% (inactive)
same,viability,[14]; [21],97.6% (active)
same,viability,[14]; [22],97.8% (active)
same,viability,[14]; [23],102% (inactive)
same,viability,[14]; [24],116% (inactive)
same,viability,[14]; [25],111% (inactive)
same,viability,[14]; [26],98.6% (active)
same,viability,[14]; [27],106% (inactive)
same,viability,[14]; [28],116% (inactive)
same,viability,[14]; [29],123% (inactive)
same,viability,[14]; [30],94.4% (active)
same,viability,[14]; [31],105% (inactive)
same,viability,[14]; [32],115% (inactive)
same,viability,[14]; [33],117% (inactive)
same,viability,[14]; [34],95.6% (active)
same,viability,[14]; [35],106% (inactive)
same,viability,[14]; [36],115% (inactive)
same,viability,[14]; [37],109% (inactive)
same,viability,[14]; [38],86.5% (active)
same,viability,[14]; [39],102% (inactive)
same,viability,[14]; [40],115% (inactive)
same,viability,[14]; [41],116% (inactive)
same,viability,[14]; [42],90.2% (active)
same,viability,[14]; [43],94.8% (active)
same,viability,[14]; [44],122% (inactive)
same,viability,[14]; [45],112% (inactive)
same,viability,[14]; [46],83.8% (active)
same,viability,[14]; [47],81.1% (active)
same,viability,[14]; [48],3.86% (active)
same,viability,[14]; [49],4.91% (active)
same,viability,[14]; [50],26.6% (active)
same,viability,[14]; [51],2.37% (active)
same,z-score,[9],-1.38 (inactive) and -1.04 (inactive)
